About 1,900 (0.58%) of roughly 330,000 compounds were called active. Inconclusive results (about 4%) are left out. A selection follows. Potency and affinity values are given separately. Unmarked numbers belong to inactive results. Cut-off read from the data, not from the text of the source: inconclusive = inhibition above about 70% without an active follow-up result; inactive = below that.
assay: M. tuberculosis growth inhibition, HTS (AID 449762);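 note: bacterial growth assessed after seven days of incubation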; conditions: M. tuberculosis H37Rv growth inhibition, 7H9 media; at 25 µM; stronger effect = higher value

**Q.** With C[C@H](CO)N1C[C@H](C)[C@@H](CN(C)S(=O)(=O)c2cn(C)cn2)Oc2ccc(NC(=O)Nc3ccc4c(c3)OCO4)cc2C1=O as the compound, how does the inhibition read?
**A.** 3.14%

**Q.** With COc1cccc(C2=NN(C(=O)c3ccc(C)o3)C(O)(C(F)(F)F)C2)c1 (stereo not given) as the compound, how does the inhibition read?
**A.** 3.82%

**Q.** Which inhibition does the source give for Cc1coc2cc3oc(=O)c(CCC(=O)NCCCN4CCCC4=O)c(C)c3cc12 here?
**A.** -8.05%

**Q.** For CN(C(=S)Nc1ccc(F)cc1)C1(c2ccccc2Cl)CCCCC1=O (stereo not given), which inhibition is on record?
**A.** -2.19%

**Q.** For O=C(O)COc1ccccc1/C=N/NC(=O)C(O)c1ccccc1 (stereo not given), which inhibition is on record?
**A.** -3.84%

**Q.** Which inhibition does the source give for Brc1ccc(-c2csc(-c3c[nH]c4ccccc34)n2)cc1 here?
**A.** 20.1%

**Q.** For c1ccc2c(-c3csc(-c4ccncc4)n3)c[nH]c2c1, which inhibition is on record?
**A.** 2.11%

**Q.** Which inhibition does the source give for CCCC(C)NC(=O)COC(=O)c1ccc(Cl)c(S(N)(=O)=O)c1 (stereo not given) here?
**A.** -0.98%

**Q.** Which inhibition does the source give for N#CCOC(=O)c1c2c(nc3ccccc13)CCC2 here?
**A.** 1.84%

**Q.** With CN(Cc1ccccc1)C(=S)NC(=O)c1ccc(-c2ccccc2)cc1 as the compound, how does the inhibition read?
**A.** 26.7%

**Q.** Which inhibition does the source give for C=CCN(CC=C)C(=S)NC(=O)/C=C/c1ccccc1 here?
**A.** -2.7%

**Q.** Which inhibition does the source give for O=C(/C=C/c1ccc(OC2CSC2)cc1)c1ccc(Cl)cc1 here?
**A.** 11.9%

**Q.** For COc1cccc(-c2nn(C)c3sc(C(=O)Nc4ccc5c(c4)OCCO5)cc23)c1, which inhibition is on record?
**A.** 3.01%

**Q.** Which inhibition does the source give for COCCNC(=O)c1cc2c(-c3ccccc3F)nn(C)c2s1 here?
**A.** 12.7%

**Q.** Which inhibition does the source give for COc1ccc(C2/C(=C(/O)c3ccc(F)cc3)C(=O)C(=O)N2CCCN2CCOCC2)cc1OC (stereo not given) here?
**A.** -2.8%

**Q.** Which inhibition does the source give for Cc1nc2c(=O)oc3ccccc3c2n1-c1ccccc1 here?
**A.** -4.41%

**Q.** With Cn1c(C(F)(F)F)nc2c(=O)oc3ccccc3c21 as the compound, how does the inhibition read?
**A.** 66.9%

**Q.** With COc1cc(Cl)ccc1NC(=S)N(CCCN1CCOCC1)Cc1cn(C)c2ccccc12 as the compound, how does the inhibition read?
**A.** -4.57%

**Q.** Which inhibition does the source give for O=C(Nc1ccc(Oc2ccc3c(c2)C(=O)N(c2ccc(O)cc2)C3=O)cc1)c1cccs1 here?
**A.** 2.92%

**Q.** For CCCNc1nc(C)cc(-c2cc(C(=O)Nc3ccccc3)on2)n1, which inhibition is on record?
**A.** 28.1%

**Q.** With COCCNc1nc(-c2cc(C(=O)Nc3ccccc3)on2)cc(C(C)C)n1 as the compound, how does the inhibition read?
**A.** 14.4%

**Q.** With COC(=O)C1CCCCN1C(=O)CCc1nnc(CCc2c[nH]c3ccccc23)o1 (stereo not given) as the compound, how does the inhibition read?
**A.** 0.08%

**Q.** For CCCCNC(=O)c1ccc(N2CCC3(CC2)OCCO3)c([N+](=O)[O-])c1, which inhibition is on record?
**A.** -3.04%

**Q.** For COCCNC(=O)c1ccc(N2CCC3(CC2)OCCO3)c([N+](=O)[O-])c1, which inhibition is on record?
**A.** -3.57%

**Q.** With N#C[C@@H]1[C@@H]2C(=O)N(c3ccc4c(c3)OCCO4)C(=O)[C@@H]2C2c3ccccc3C=CN21 (stereo not given in full) as the compound, how does the inhibition read?
**A.** -6.97%

**Q.** Which inhibition does the source give for CCn1c(SCC(=O)Nc2cc(C(C)(C)C)nn2-c2ccccc2)nnc1-c1cccs1 here?
**A.** -2.18%

**Q.** With O=C(C1CCC(CNc2nc(=S)[nH]c3ccccc23)CC1)N1CCN(c2ccccn2)CC1 (stereo not given) as the compound, how does the inhibition read?
**A.** 6.46%

**Q.** With COc1cccc(N2CCN(C(=O)CCCCCNc3nc(=S)[nH]c4ccccc34)CC2)c1 as the compound, how does the inhibition read?
**A.** 13.8%

**Q.** Which inhibition does the source give for CCOC(=O)c1ccc(-c2c(-c3ccccc3OC)sc3cc4c(cc23)OCO4)cc1F here?
**A.** 6.83%

**Q.** Which inhibition does the source give for O=C(Cc1c(F)cccc1Cl)Nc1ccc(S(=O)(=O)N2CCOCC2)cc1 here?
**A.** -7.05%

**Q.** With CCOC(=O)CNC(=O)CNC(=O)c1nn(-c2ccc(OC)c(OC)c2)c(=O)c2ccccc12 as the compound, how does the inhibition read?
**A.** 23.4%

**Q.** For CCOC(=O)N1CCN(C(=O)CNC(=O)c2nn(-c3ccc(OC)c(Cl)c3)c(=O)c3ccccc23)CC1, which inhibition is on record?
**A.** 7.01%

**Q.** Which inhibition does the source give for O=C(c1ccccc1N(Cc1ccccc1)S(=O)(=O)c1ccccc1)N1CCOCC1 here?
**A.** -3.28%

**Q.** For Cn1c(=O)n(C)c2cc(NC(=O)COc3ccc(F)cc3)ccc21, which inhibition is on record?
**A.** -1.78%

**Q.** With O=C1CCN(CCc2ccccc2)CCN1[C@H](CSc1ccccc1)c1ccccc1 as the compound, how does the inhibition read?
**A.** 21.9%

**Q.** Which inhibition does the source give for c1ccc2c(c1)ncn2-c1ncnc2sc3c(c12)CCCC3 here?
**A.** 7.95%

**Q.** With CC(O)CNc1nc2sc3c(c2c(=O)n1CCc1ccccc1)CCCCC3 (stereo not given) as the compound, how does the inhibition read?
**A.** -3.46%

**Q.** With O=C(COc1ccccc1Cl)Nc1ccc2c(c1)C(=O)NC2=O as the compound, how does the inhibition read?
**A.** -3.92%

**Q.** With CCOC(=O)COc1ccc2c(c1)C(=O)CC(C)(C)O2 as the compound, how does the inhibition read?
**A.** 54.7%

**Q.** With CC1(C)CC(=O)c2cc(OCC(=O)NCc3cccnc3)ccc2O1 as the compound, how does the inhibition read?
**A.** -4.88%

**Q.** For COc1ccc2c(c1OC)C(=O)N1C2SC(C)(C)[C@H]1C(=O)NC(C)C (stereo not given in full), which inhibition is on record?
**A.** -6.91%

**Q.** For COc1ccc(-c2cc3nc(C)n(N)c(=O)c3s2)cc1, which inhibition is on record?
**A.** -2.06%

**Q.** With COc1ccc(-c2cc3nc[nH]c(=O)c3s2)cc1 as the compound, how does the inhibition read?
**A.** 65.4%

**Q.** Which inhibition does the source give for COc1ccc(CC(=O)Nc2nc(C)cs2)cc1OC here?
**A.** 0.84%

**Q.** With Cc1ccccc1N1CCN(C(=O)C2CCC(=O)N(C3CCCC3)C2)CC1 (stereo not given) as the compound, how does the inhibition read?
**A.** 2.89%

**Q.** Which inhibition does the source give for O=C(C1CCC(=O)N(C2CCCCCC2)C1)N1CCN(c2ccccc2Cl)CC1 (stereo not given) here?
**A.** 1.52%

**Q.** Which inhibition does the source give for CN(C)S(=O)(=O)c1ccc(C(=O)/C=C/c2cccnc2)cc1 here?
**A.** 18.5%

**Q.** With Cc1cccc2c1N(CCOc1ccc(C(C)(C)C)cc1)C(=O)C2=O as the compound, how does the inhibition read?
**A.** 4.9%

**Q.** For Cc1ccc(OCCCN2C(=O)C(=O)c3cccc(C)c32)cc1, which inhibition is on record?
**A.** 9.09%

**Q.** For COc1ccc(N2CCN(C(=O)CCc3nnc4ccc(N5CCOCC5)nn34)CC2)cc1, which inhibition is on record?
**A.** -1.82%

**Q.** Which inhibition does the source give for COc1cc(N)c(Cl)cc1C(=O)NC1CN2CCC1CC2 (stereo not given) here?
**A.** 4.28%

**Q.** Which inhibition does the source give for CCOc1cc(N)c(Cl)cc1C(=O)NCC1CN(Cc2ccc(F)cc2)CCO1 (stereo not given) here?
**A.** -1.66%

**Q.** Which inhibition does the source give for COc1ccc(S(=O)(=O)N2CCOC2CNC(=O)C(=O)NCc2ccco2)cc1 (stereo not given) here?
**A.** 0.26%

**Q.** For CCC(C)Nc1nc(Cl)nc(NCCOc2ccccc2)n1 (stereo not given), which inhibition is on record?
**A.** 5.37%

**Q.** With O=C(CCC(=O)N(CC(=O)NC1CCCCC1)CC1CCCO1)Nc1nccs1 (stereo not given) as the compound, how does the inhibition read?
**A.** -1.08%

**Q.** With O=C(Nc1cccnc1Cl)c1cc(-c2ccc(Cl)cc2)on1 as the compound, how does the inhibition read?
**A.** 5.26%

**Q.** With Cc1c(Cl)cccc1NC(=O)c1cc(-c2ccco2)on1 as the compound, how does the inhibition read?
**A.** 3.35%

**Q.** For COc1ccccc1CSc1ncc(-c2ccc([N+](=O)[O-])cc2)[nH]1, which inhibition is on record?
**A.** -2.06%

**Q.** Which inhibition does the source give for O=[N+]([O-])c1ccc(-c2cnc(SCc3ccccc3Cl)[nH]2)cc1 here?
**A.** -2.76%

**Q.** Which inhibition does the source give for COCC(=O)N1CCC(Oc2cccc(C(=O)NCc3ccccn3)c2)CC1 here?
**A.** -0.85%

**Q.** Which inhibition does the source give for O=C(O)CCN1C(=O)C(=C2CCCCCC2)SC1=S here?
**A.** -3.58%

**Q.** For CCCCN1C(=O)/C(=C2/C=CC=CN2C)SC1=S, which inhibition is on record?
**A.** -5.48%

**Q.** With CCCCn1nc2cc(C(=O)NCc3ccc(OC(F)(F)F)cc3)ccc2c1OC as the compound, how does the inhibition read?
**A.** 6.36%

**Q.** For O=C(NN1CCOCC1)C12CC3CC(CC(C3)C1)C2, which inhibition is on record?
**A.** -3.63%

**Q.** Which inhibition does the source give for COc1ccc2c3c([nH]c2c1)C1CC2C(CC(O)C(OC)C2C(=O)O)CN1CC3 (stereo not given) here?
**A.** -4.38%

**Q.** With COc1ccc2c3c([nH]c2c1)[C@H]1C[C@H]2[C@H](C[C@@H](O)[C@H](OC)[C@H]2C(=O)O)CN1CC3 as the compound, how does the inhibition read?
**A.** 1.26%

**Q.** For C=Cn1nc(C)c2ccccc2c1=O, which inhibition is on record?
**A.** -3.9%

**Q.** Which inhibition does the source give for COC(=O)c1cc(=O)n(CCc2ccccc2)c(=Nc2ccc(F)cc2)s1 here?
**A.** 4.1%

**Q.** Which inhibition does the source give for COC(=O)c1cc(=O)n(Cc2ccc(F)cc2)c(=Nc2ccccc2)s1 here?
**A.** 4.7%

**Q.** For COc1cccc(NC(=O)[C@H](CC(C)C)NC(=O)N2CCn3c2nc2ccccc23)c1, which inhibition is on record?
**A.** 11.4%

**Q.** For NC(=O)[C@H](Cc1cc2ccccc2s1)NC(=O)[C@@H]1CC2(CC(c3cccc(NC(=O)[C@@H]4CCC(=O)N4)c3)=NO2)CN1C(=O)c1ccccc1 (stereo not given in full), which inhibition is on record?
**A.** -4.74%

**Q.** Which inhibition does the source give for NC(=O)C1CCN(CCCNC2CC(=O)N(Cc3ccc(N4CCCC4=O)cc3)C2=O)CC1 (stereo not given) here?
**A.** -6.69%

**Q.** For Nc1cc(C(=O)OCC(=O)NNC(=O)c2ccccc2F)ccc1Cl, which inhibition is on record?
**A.** 25.6%

**Q.** Which inhibition does the source give for Nc1cc(C(=O)OCC(=O)NNC(=O)c2ccccc2)ccc1Cl here?
**A.** 35.4%

**Q.** Which inhibition does the source give for CCOc1cc(Cl)c(CNCCCN2CCOCC2)cc1OC here?
**A.** 5.34%

**Q.** For CCOC(=O)c1c(C)[nH]c(C(=O)COC(=O)c2cc(C)oc2C)c1C, which inhibition is on record?
**A.** -7.77%

**Q.** With COc1ccc(-c2ccc(C#N)c(SCC(=O)NCCc3ccccc3)n2)cc1OC as the compound, how does the inhibition read?
**A.** 8.95%

**Q.** Which inhibition does the source give for N#Cc1ccc(-c2ccc3c(c2)OCO3)nc1SCC(=O)OCc1ccccc1 here?
**A.** -7.31%

**Q.** With S=C(NC1CCCCC1)N1CCN(Cc2ccccc2Cl)CC1 as the compound, how does the inhibition read?
**A.** 1.74%

**Q.** For COc1ccc2c(COC(=O)CCS(=O)(=O)c3ccccc3)cc(=O)oc2c1, which inhibition is on record?
**A.** -17.5%

**Q.** Which inhibition does the source give for Cn1c(SCc2nc3ccccc3c(=O)[nH]2)nc2ccccc21 here?
**A.** 1.19%

**Q.** Which inhibition does the source give for O=c1[nH]c(CSc2ccccn2)nc2ccccc12 here?
**A.** 3.19%

**Q.** With O=C(c1ccco1)N1CCN(C(=S)Nc2ccc(Br)cc2Cl)CC1 as the compound, how does the inhibition read?
**A.** -10.4%

**Q.** Which inhibition does the source give for COc1cccc(-c2cc(C(=O)O)no2)c1 here?
**A.** -0.44%

**Q.** With COC(=O)c1cc(-c2ccccc2)on1 as the compound, how does the inhibition read?
**A.** 69.8%

**Q.** Which inhibition does the source give for CCOc1ccc(NC(=O)COc2nsnc2N2CCOCC2)cc1 here?
**A.** -1.39%

**Q.** For CCN(c1ccccc1)S(=O)(=O)c1ccc(Cl)c(NC(=O)COC(=O)c2ccc[nH]c2=O)c1, which inhibition is on record?
**A.** -8.08%

**Q.** Which inhibition does the source give for CCCCCCn1nc(C(=O)OCC(=O)c2c(N)n(C)c(=O)n(C)c2=O)c2ccccc2c1=O here?
**A.** 9.07%

**Q.** With COc1ccc2c3n(nc2c1)CCN=C3c1ccc(Cl)cc1 as the compound, how does the inhibition read?
**A.** 4.84%

**Q.** For COc1ccc(C2=NCCn3nc4cc(OC)ccc4c32)cc1, which inhibition is on record?
**A.** 1.06%

— PubChem BioAssay AID449762 (Southern Research Specialized Biocontainment Screening …, 2010)
